The results in this text go back to PubChem BioAssay (NCATS).

Inconclusive results are not listed. Activity calls are given as the source filed them. The call rests on the fitted dose curve; in most records, active means well fitted curve in the direction sought with a large enough effect; inconclusive means small, poorly fitted or top-dose-only effect, or another doubt; inactive means no such curve, though single readings can be large; an effect the other way counts as inactive or inconclusive.

Assay [1] is described as follows: Cellular Toxicity (caspase-3) NIH 3T3 (AID 666). In a few lines:
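Mouse NIH 3T3 fibroblasts (1000 cells/well) were treated with compound for 16 hr at 37°C in complete medium; caspase-3/7 activity was read by Caspase-Glo luminescence. Normalized to DMSO and 100 uM tamoxifen; AC50 from Hill fits.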

Assay [2] is described as follows: Cellular Toxicity (caspase-3) Renal Proximal Tubule (AID 667).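 Further: cells exposed to compound for 16 hours at 37 °C before detection.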 In a few lines: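 Luminescent caspase 3/7 signal from peptide-aminoluciferin cleavage measures apoptosis in freshly isolated rat kidney proximal tubule cells after 16 h compound exposure. Concentration-response data are normalized to DMSO and 10 uM staurosporine, and AC50 values come from Hill equation fits.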

The target in assay [3] is Cytochrome P450 3A4 (Homo sapiens) (UniProt P08684). The assay can be described thus: qHTS Assay for Inhibitors and Substrates of Cytochrome P450 3A4 (AID 884). Further: series mostly up to about 57 µM; nearly all actives have a fitted effect of over 50% in size. Summed up: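 20 nM human CYP3A4 with 25 uM Luciferin-PPXE (at KM) in 200 mM KPO4, preincubated 10 min with compound; NADPH regeneration started a 60 min RT reaction. Luciferin detected by luminescence, normalized to 57 uM ketoconazole as full inhibition.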
Sequence of Cytochrome P450 3A4 (Homo sapiens) (P08684 whole entry, looked up): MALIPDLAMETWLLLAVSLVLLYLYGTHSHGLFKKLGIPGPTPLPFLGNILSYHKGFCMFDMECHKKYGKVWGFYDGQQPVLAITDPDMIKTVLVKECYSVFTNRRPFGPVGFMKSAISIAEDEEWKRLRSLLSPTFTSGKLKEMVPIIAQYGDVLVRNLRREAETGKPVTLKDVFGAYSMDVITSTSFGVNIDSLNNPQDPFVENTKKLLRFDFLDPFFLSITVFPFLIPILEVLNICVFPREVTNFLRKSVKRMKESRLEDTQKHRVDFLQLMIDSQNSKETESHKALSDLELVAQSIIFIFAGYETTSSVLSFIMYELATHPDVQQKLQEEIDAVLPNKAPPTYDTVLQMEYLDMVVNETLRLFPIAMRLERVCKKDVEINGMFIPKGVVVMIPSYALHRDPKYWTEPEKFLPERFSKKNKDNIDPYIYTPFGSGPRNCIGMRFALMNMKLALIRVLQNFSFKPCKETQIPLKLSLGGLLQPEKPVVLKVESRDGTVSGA

Assay [4] can be described thus: Cell Viability - LYMP2-001 (AID 921).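 Further: cells exposed to compound for 24 h at 37 °C; nearly all actives have a fitted effect of over 70% in size.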 Further: potency means the concentration at half of the fitted maximal effect. Summed up: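 CellTiter-Glo luminescence (intracellular ATP) after 24 hr compound exposure at 37 C, 2500 lymphoblastoid cells/well in complete medium. AC50 fitted with standard Hill equation; tetraoctylammonium bromide positive control.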
Assay [5] is described as follows: MultiTox-Fluor Cytotoxicity Assay - LYMP1-001 - Dead Cells (AID 946). Further: potency means the concentration at half of the fitted maximal effect. In a few lines:
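Cytotoxicity as increased dead-cell protease fluorescence (bis-AAF-R110, 485/520 nm), read 60 min after MultiTox-Fluor reagent. Human lymphoblastoid line exposed 16 h; Hill-fitted AC50, with DMSO as 0% and 15 uM tetraoctylammonium bromide as 100%.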

A short description of assay [6]: MultiTox-Fluor Cytotoxicity Assay - LYMP1-001 - Live Cells (AID 947). Further: potency means the concentration at half of the fitted maximal effect.
Assay [7] in a line: Cell Viability - LYMP1-002 - Assay at 16 hr (AID 948). Further: potency means the concentration at half of the fitted maximal effect. Summed up: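 LYMP1-002 human lymphoblastoid cells, 2500/well; 5 hr 37 C; cpd 16 hr 37 C; CellTiter-Glo 30 min RT; luminescence (ATP). Concentration-response, Hill-fit AC50. Pos ctrl tetraoctylammonium bromide.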
Assay [8] deals with Cytochrome P450 3A4 (Homo sapiens) (UniProt P08684). The assay can be described thus: qHTS Assay for Activators of Cytochrome P450 3A4 (AID 885). Further: nearly all actives have a fitted effect of over 65% in size. Summed up:
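Signal was normalized against complete inhibition by 57 uM ketoconazole. The reaction used 20nM CYP3A4 with 25uM Luciferin-PPXE, 10-min compound preincubation and a 60-min NADPH-supported step at RT.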

Assay [9] can be described thus: Confirmation and Secondary Assay for Modulators of Hemoglobin Beta Chain Splicing at IVS2 654 locus (AID 910).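 Further: HeLa cells stably carrying EGFP split by mutant beta-globin IVS2-654 intron.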 In a few lines: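 HeLa cells stably expressing EGFP interrupted by β-globin IVS2-654 intron, seeded overnight in Opti-MEM/2% FCS, then treated 2 days at 37 °C. Restored splicing read as total peak GFP intensity per well by laser scanning cytometry (488 nm excitation, 500–520 nm emission); 500 nM antisense PNA as control.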

Assay [10] can be described thus: Confirmation and Secondary Assay for Modulators of Hemoglobin Beta Chain Splicing at IVS2 705 locus (AID 930).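 Further: HeLa cells stably expressing the EGFP-705 splicing reporter; GFP fluorescence per well restored by corrected splicing of the IVS2-705 intron in EGFP; series mostly up to about 46 µM.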 Summed up:
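HeLa IVS2-705 EGFP reporter cells, 500/well, compound 2 d at 37C; correct splicing yields fluorescent EGFP. Control: 500 nM antisense PNA. Read-out: total peak GFP intensity.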

As for `c1ccc2occc2c1`, the Potency entry in assay [1], in [3], in [4], in assay [5], in [6] and in assay [7] was “inactive” throughout. Besides, in assay [2], the outcome was inactive.

Turning to `CC(C)(c1ccc(O)cc1)c1ccc(O)cc1`, the Potency result in assay [1], in [8], in assay [4], in assay [5], in [6] and in [7] was “inactive” throughout. Besides, the result in assay [2] was inactive.

On to `Oc1ccccc1`, for which the Potency entry in [1], in assay [3], in [4], in assay [5], in assay [6] and in assay [7] was “inactive” each time. In addition, the compound was called inactive in assay [2].

Turning to `Nc1cccc2c(N)cccc12`, the Potency result in assay [1], in [4], in [5] and in [7] was “inactive” each time. Besides, the result in assay [2] was inactive.

In the case of `Cc1ccc(O)cc1`, the Potency entry in [1], in [4], in assay [5], in [6] and in assay [7] was “inactive” in each case. Besides, the compound was classed as inactive in [2], in assay [9] and in [10].

For the compound `O=C(NO)c1ccccc1`, the Potency entry in [1], in assay [3], in assay [4], in [5], in [6] and in assay [7] was “inactive” each time. In addition, the compound was classed as inactive in assay [2].

`COc1cc(C=O)ccc1O`: the Potency entry in assay [1], in assay [3], in [4], in [5], in assay [6] and in [7] was “inactive” in each case. For the same compound, the compound was classed as inactive in [2].

Consider `CCCCCCCCCCCCCCCC[n+]1ccccc1`, for which the Potency entry in assay [1] was “inactive”. Moreover, the compound was classed as inactive in assay [2]. In addition, the Potency in [4] is 10 µM (active); in assay [5] it was 10 µM (active); in assay [6], 20 µM (active); in assay [7], 25.1 µM (active).

`C1=CC2C3C=CC(C3)C2C1` (centres undefined): the Potency result in assay [1], in [3], in assay [4], in [5], in [6] and in assay [7] was “inactive” in each case. Moreover, in assay [2], the call was inactive.

On to `CC(C)(C)c1ccc(O)c(O)c1`, for which the call in assay [2] was inactive. Further, the Potency entry in [3], in assay [5] and in [6] was “inactive” throughout. For the same compound, the Potency in [4] was 31.6 µM (active).

With `O=C(Oc1ccccc1)c1ccccc1O`, the Potency entry in assay [1], in assay [3], in [4], in assay [5], in assay [6] and in assay [7] was “inactive” each time.

As for `O=C(c1ccccc1)c1ccccc1`, the Potency result in assay [1], in assay [4], in assay [5], in assay [6] and in [7] was “inactive” in each case. The compound was classed as inactive in [2].

For `CCCC(=O)c1cc(O)c(O)cc1O`, the Potency result in [1], in assay [3], in [4], in assay [5], in [6] and in assay [7] was “inactive” in each case. The outcome in assay [2] was inactive.

With `OCc1c[nH]c2ccccc12`, the Potency entry in [1], in [3], in [4], in assay [5], in assay [6] and in [7] was “inactive” throughout. Further, the outcome in assay [2], in assay [9] and in [10] was inactive.

Regarding `CC(C)C(C)(C)C(C)(C)C(C)(C)S`, the Potency entry in [1], in assay [3], in [4], in [5], in assay [6] and in [7] was “inactive” throughout. The call in assay [2] was inactive.

`Brc1ccccc1-c1ccccc1`: the Potency entry in assay [1], in [3], in assay [4], in assay [5], in assay [6] and in assay [7] was “inactive” in each case. In addition, in assay [2], the call was inactive.

Take `CC(=O)OC/C=C(C)/C=C/C=C(C)/C=C/C1=C(C)CCCC1(C)C`: the Potency entry in assay [1], in [6] and in assay [7] was “inactive” each time. Also, the compound was called inactive in assay [2], in [9] and in assay [10].
